Screening results: PubChem BioAssay, National Center for Advancing Translational Sciences (NCATS)
G9a inh: qHTS Assay for Inhibitors of Histone Lysine Methyltransferase G9a; Histone-lysine N-methyltransferase EHMT2 (Homo sapiens), Q96KQ7; Potency, µM (highest dose often 102 µM), usual class: inhibitors; hit rate 8.8% among 350,000; G9a H3K9 monomethylation, AlphaScreen, 2 h; further: nearly all actives have a fitted effect of over 75% in size
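AlphaScreen read-out: biotin-H3K9 peptide (500 nM) methylation by 20 nM enzyme with 20 uM SAM, 2 h at room temperature after 15 min compound preincubation; anti-monomethyl H3K9 antibody plus donor/acceptor beads, 10 min dark.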
Sfp inh: qHTS Assay for Inhibitors of Bacillus subtilis Sfp phosphopantetheinyl transferase (PPTase); 4'-phosphopantetheinyl transferase ffp (Bacillus subtilis), Q9F4F7; Potency, µM, actives largely listed as inhibitors; hit rate 3.5% among 310,000; Biochemical Sfp PPTase activity, qHTS;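 further: the enzyme is Sfp with the accession as filed and its product quenches rhodamine fluorescence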
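Sfp 15 nM + cpd, 15 min RT; start w/ rhodamine-CoA 5 uM, BHQ-2-YbbR 12.5 uM (final); 50 mM Hepes pH 7.6, 10 mM MgCl2, 0.01% NP-40, 0.01% BSA; read 525/598 nm at 0 and 30 min.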
BAZ2B block: qHTS Assay for Inhibitors of BAZ2B. Bromodomain adjacent to zinc finger domain protein 2B (Homo sapiens), Q9UIF8. AlphaScreen BAZ2B-H3K14Ac peptide displacement. Potency, µM (series often up to 114 µM), most hits filed as inhibitors. hit rate 4.4% among 360,000. AID 504333, 2011; further: nearly all actives have a fitted effect of over 60% in size
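AlphaScreen luminescence quantifies BAZ2B engagement of H3K14Ac peptide; the protein and biotinylated peptide are both at 50 nM final, buffer PBS pH 7.4 with 0.01% Tween-20, all steps at room temperature.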
JMJD2A Tudor inh: qHTS Assay for Inhibitors of JMJD2A-Tudor Domain; hit rate 4.4% among 390,000; AID 504339, 2011; Potency, µM (top dose mostly 114 µM), usual class: inhibitors; Lysine-specific demethylase 4A (Homo sapiens), O75164; AlphaScreen JMJD2A-Tudor / H3K4me3 peptide binding; further: nearly all actives have a fitted effect of over 50% in size
HP1b binding inh: HTS for Inhibitors of HP1-beta Chromodomain Interactions with Methylated Histone Tails; hit rate 0.56% among 390,000; Potency, µM (titrated, usually from 114 µM), usual class: inhibitors; AlphaScreen HP1-beta / biotin-H3K9me3 peptide binding; AID 540317, 2011; Chromobox protein homolog 1 (Homo sapiens), P83916; further: nearly all actives have a fitted effect of over 70% in size
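Compound inhibition of the preformed complex between 50 nM HP1-beta and 50 nM biotinylated H3K9me3 peptide was read by AlphaScreen. Buffer was PBS pH 7.4 with 0.01% Tween-20. Incubations ran 30 min at room temperature, with 10 ug/mL donor/acceptor beads.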
Of the large screens only hits and unclear results are named; the others gave an inactive call. Sampled rows, rich in hits. Any-hit rate of the full collection: about 12%. The call rests on the fitted dose curve; in most records, active means well fitted curve in the direction sought with a large enough effect; inconclusive means small, poorly fitted or top-dose-only effect, or another doubt; inactive means no such curve, though single readings can be large; an effect the other way counts as inactive or inconclusive.

O=C(O)c1ccccc1NS(=O)(=O)c1cccc(C(F)(F)F)c1	none
CC(OC(=O)c1cccc(-n2cnnn2)c1)C(=O)c1ccccc1 (stereo unspecified)	G9a inh inconclusive (no result: Sfp inh)
COC(=O)CCC(=O)OC1(C)C(=O)C=C2C=C(CCCNC(=O)OC(C)(C)C)OC=C2C1=O (stereo unspecified)	none (no result: G9a inh, BAZ2B block, JMJD2A Tudor inh, HP1b binding inh)
O=C(O)CCC(=O)N1N=C(c2cccs2)CC1c1cn(-c2ccccc2)nc1-c1ccccc1 (stereo unspecified)	BAZ2B block inconclusive
c1ccc(CN2CCN(c3ncnc4c3cnn4-c3ccccc3)CC2)cc1	none (no result: Sfp inh)
O=C(COc1ccc(-c2ccccc2)cc1)N1CCCC1	G9a inh 35µM, BAZ2B block inconclusive
Cc1cc(O)c(C(C[N+](=O)[O-])c2ccc(Cl)cc2Cl)c(=O)o1 (stereo unspecified)	G9a inh 4.47µM, Sfp inh inconclusive, BAZ2B block inconclusive
COc1ccc(CCn2c(C)cc(C(=O)COC(=O)c3cnc(C)cn3)c2C)cc1	G9a inh 50.1µM, BAZ2B block inconclusive (no result: Sfp inh)
Cc1ccccc1NC(=O)c1cc(-c2ccco2)nc2ccccc12	JMJD2A Tudor inh 20µM, HP1b binding inh inconclusive (no result: G9a inh, Sfp inh, BAZ2B block)
c1ccc(-c2oc3ncnc(NCCCn4ccnc4)c3c2-c2ccccc2)cc1	G9a inh inconclusive, Sfp inh inconclusive, BAZ2B block 25µM, JMJD2A Tudor inh 56µM, HP1b binding inh inconclusive
CCCSc1nc2sc3c(c2c(=O)[nH]1)CC(C)CC3 (stereo unspecified)	none
COCCn1c(SCC(=O)Nc2ccc3c(c2)OCCO3)nnc1C(C)C	none
Cc1cccc(-c2nc(SCCCOc3ccc(Cl)c(C)c3)n3[nH]c(=O)cc3n2)c1	none (no result: Sfp inh)
CN1CCN(Cc2coc3c(Cl)cc(Cl)cc3c2=O)CC1	G9a inh 25µM, Sfp inh 50µM, BAZ2B block 50µM, JMJD2A Tudor inh 8.9µM, HP1b binding inh inconclusive
Cc1onc(-c2c(F)cccc2Cl)c1C(=O)NC1C(=O)N2C1SC(C)(C)C2C(=O)O (stereo unspecified)	none (no result: BAZ2B block, JMJD2A Tudor inh, HP1b binding inh)
CN(Cc1ccsc1)C(=O)CCc1nnc(Cc2c[nH]c3ccccc23)o1	JMJD2A Tudor inh 45µM
Cc1occc(=O)c1OC(=O)Nc1ccc(Cl)c(Cl)c1	G9a inh inconclusive, JMJD2A Tudor inh 25µM
COc1ccc(NC(=S)Nc2ccc3nsnc3c2)cc1	G9a inh 2µM, Sfp inh 56µM, JMJD2A Tudor inh inconclusive, HP1b binding inh inconclusive
Cc1c(C(=O)NN)[nH]c2ccc([N+](=O)[O-])cc12	BAZ2B block 35µM
COc1ccc(/C=N/N=C2/NC(=O)CC(C(=O)O)S2)cc1 (stereo unspecified)	G9a inh inconclusive
CCc1nnc(NC(=O)C2CCCCC2)s1	G9a inh inconclusive, Sfp inh 31.6µM
Cc1ccc(SCC(=O)OCC(=O)NC2(C#N)CCCCC2)cc1	none
CCc1nnc(NC(=O)c2cc(-c3ccco3)nc3ccccc23)s1	G9a inh 50µM, BAZ2B block 40µM, JMJD2A Tudor inh inconclusive
CC(C)(C)c1cc(C(=O)NCc2cc(F)cc3c2OCOC3)n(Cc2ccccc2)n1	none
CC(=O)Nc1ccc2c(c1)C(=Nc1ccccc1)c1ccccc1-2	JMJD2A Tudor inh 35.5µM (no result: G9a inh, Sfp inh, BAZ2B block)
CC(=O)N1c2ccccc2C(C)(c2ccc(C)cc2)CC1(C)C (stereo unspecified)	none (no result: Sfp inh)
COc1cc(O)cc(OC)c1OC	none (no result: G9a inh, BAZ2B block, JMJD2A Tudor inh, HP1b binding inh)
